The list is not random: actives were taken first. Their share in the collection is about 17%.
TGFb inhibitor: inhibitors of TGF-b signaling; 410,000 tested, 1.2% active; HepG2 CAGA-GFP TGF-b/SMAD3 reporter, GFP fluorescence, 18 h; TGF-beta stimulated, 500 pg/mL final; Potency, µM (highest dose often 46.1 µM), for the others: at the highest dose activity, negative = inhibition, most hits filed as inhibitors; also: % is scaled to controls: 0 for no effect and ±100 for the full control effect; nearly all actives have a fitted effect of over 65% in size
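Inhibition of TGF-beta-driven CAGA-GFP reporter expression in HEPG2 cells is measured by cellular GFP fluorescence after 18 h stimulation with 500 pg/mL recombinant TGF-beta in 1% FBS medium at 37 degrees C.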
ATXN2 expr inh: inhibitors of ATXN2 expression | HEK-293 ATXN2-luciferase reporter, luminescence, 24 h | Potency, µM (highest dose often 57 µM), without a hit: top-dose activity change, negative = inhibition, most hits filed as inhibitors | 360,000 tested, 0.72% active; also: % is scaled to controls: 0 for no effect and ±100 for the full control effect; nearly all actives have a fitted effect of over 55% in size
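ATXN2-luciferase reporter cells (luciferase flanked by upstream and downstream ATXN2 gene portions) were treated 24 h at 37 °C with compounds at up to 57 uM. SteadyGlo luminescence gave expression; GF-AFC fluorescence gave viability.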
HepG2 viability: counter-screen for TGF-b inhibitors: cytotoxicity in HepG2 cells | HepG2 CAGA-GFP viability, ATP luminescence, 18 h | Potency, µM (top dose mostly 46.1 µM), for the others: top-dose activity change, negative = cytotoxicity, actives largely listed as cytotoxic | 410,000 tested, 0.76% active
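CellTiter-Glo luminescence gave cytotoxicity after 18 hours at 37 degrees C. The cells were HepG2 CAGA-GFP in 1% FBS DMEM, stimulated with 500 pg/mL TGF-beta after compound addition. %Activity was normalised to no-cell wells (complete cell-killing) and DMSO (no toxicity), and curves were fitted and classified.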
S2 tox: viability counter-screen for ATXN expression inhibitors. AID 651635. S2 cells (HEK-293 line with an ATXN2-luciferase reporter) viability, CellTiter-Fluor protease fluorescence, 24 h. Potency, µM (titrated, usually from 56.7 µM), usual class: cytotoxic. 400,000 tested, 0.49% active; also: nearly all actives have a fitted effect of over 40% in size
DT40 TDP1 no CPT: qHTS for Inhibitors of human tyrosyl-DNA phosphodiesterase 1 (TDP1): qHTS in cells in absence of CPT | DT40 Tdp1-/- hTDP1 cells, no CPT, ATP luminescence, 48 h | Potency, µM (series often up to 46.2 µM), for inactives: at the top dose activity change, negative = growth inhibition, most hits filed as inhibitors | 420,000 tested, 15% active | AID 686978, 2013; also: % is scaled to controls: 0 for no effect and ±100 for the full control effect; nearly all actives have a fitted effect of over 55% in size
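Readout: luminescence from CellTiter-Glo after 30 min in the dark at RT. Cells: DT40 Tdp1-/- with stable hTDP1, 400/well. Exposure: compounds alone, ≥48 hr, 37 °C.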
DT40 TDP1 CPT: DT40-hTDP1 cell growth loss with CPT. chicken DT40 Tdp1-/-;hTDP1 cells + 20 nM CPT, ATP luminescence, 48 h. Potency, µM (highest dose often 46.2 µM), for inactives: at the top dose activity change, negative = growth inhibition, hits mostly inhibitors. 420,000 tested, 12% active; also: % is scaled to controls: 0 for no effect and ±100 for the full control effect; nearly all actives have a fitted effect of over 55% in size
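Chicken DT40 Tdp1-/- cells complemented with human TDP1, 400 cells/well, exposed to compounds plus 20 nM camptothecin for at least 48 h at 37 C; viability read as ATP content by CellTiter-Glo luminescence.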
* marks the source's active call; other numbers are inactive results; [ ] = another dose, or the depositor's remark. Calls follow the shape of the dose curve; as a rule, active = well fitted curve in the direction sought with a large enough effect; inconclusive = small, poorly fitted or top-dose-only effect, or another doubt; inactive = no such curve, though single readings can be large; an effect the other way counts as inactive or inconclusive. Potency is read from the fitted curve at half-maximal effect.

How did COc1cc(C(=O)Oc2cccc(C=O)c2)cc(OC)c1OC do in these assays?
TGFb inhibitor: 6%; ATXN2 expr inh: -5%; HepG2 viability: -4%; S2 tox: inactive; DT40 TDP1 no CPT: inconclusive; DT40 TDP1 CPT: 26µM*

How did Fc1ccc(NC(=S)N/N=C/c2ccc(F)c(F)c2)cc1 do in these assays?
TGFb inhibitor: inconclusive; ATXN2 expr inh: 14%; HepG2 viability: 15%; S2 tox: inactive; DT40 TDP1 no CPT: 6.5µM*; DT40 TDP1 CPT: 4.1µM*

What do the screens show for `O=C(CSCc1ccc(Cl)cc1)Nc1ccccc1C(=O)N1CCOCC1`?
TGFb inhibitor: inconclusive; ATXN2 expr inh: -2%; HepG2 viability: -2%; S2 tox: inactive; DT40 TDP1 no CPT: inconclusive; DT40 TDP1 CPT: -25%

How did Cc1nc(NC(=O)c2ccccc2)sc1-c1csc(Nc2ccc(C(=O)O)cc2)n1 do in these assays?
TGFb inhibitor: -15%; ATXN2 expr inh: 29%; HepG2 viability: -38%; S2 tox: inactive; DT40 TDP1 no CPT: 12µM*; DT40 TDP1 CPT: 21µM*

How did COc1cc(OC)c(OC)cc1CN1CCN(Cc2ccc(SC)cc2)CC1 do in these assays?
TGFb inhibitor: inconclusive; HepG2 viability: -37%; S2 tox: inactive; DT40 TDP1 no CPT: 13µM*; DT40 TDP1 CPT: inconclusive

How did Cc1ccc(S(=O)(=O)N(C)C)cc1NC(=O)COC(=O)C1=COCCO1 do in these assays?
TGFb inhibitor: 1%; HepG2 viability: -3%; S2 tox: inactive; DT40 TDP1 no CPT: -9%; DT40 TDP1 CPT: 16%

What do the screens show for `CC1(C(=O)NS(=O)(=O)c2ccc(C#N)cc2)CCN1C(=O)C1(c2ccccc2)CCCC1` (stereo unspecified)?
TGFb inhibitor: 29%; ATXN2 expr inh: 10%; HepG2 viability: -20%; S2 tox: inactive; DT40 TDP1 no CPT: 13µM*; DT40 TDP1 CPT: 12µM*

Results for CCOc1cc(C2Nc3ccccc3-c3nnc(SCc4ccccc4)nc3O2)ccc1OC (stereo unspecified) ?
TGFb inhibitor: -2%; ATXN2 expr inh: 13%; HepG2 viability: -11%; S2 tox: inactive; DT40 TDP1 no CPT: inconclusive; DT40 TDP1 CPT: inconclusive

Results for Cc1ccc[n+](CC(=O)c2ccc(-c3ccccc3)cc2)c1 ?
TGFb inhibitor: -1%; ATXN2 expr inh: 4%; HepG2 viability: -7%; S2 tox: inactive; DT40 TDP1 no CPT: 2%; DT40 TDP1 CPT: -1%

What do the screens show for `CCCCN(CC)Cc1ccc(CNC(=O)Nc2ccc(F)cc2)o1`?
TGFb inhibitor: inconclusive; ATXN2 expr inh: -13%; HepG2 viability: -30%; S2 tox: inactive; DT40 TDP1 no CPT: 5.6µM*; DT40 TDP1 CPT: 4.5µM*

Results for CC(C)CN(C(=O)CSc1nnnn1-c1ccccc1)c1c(N)n(CC(C)C)c(=O)[nH]c1=O ?
TGFb inhibitor: 6%; ATXN2 expr inh: 1%; HepG2 viability: -21%; S2 tox: inactive; DT40 TDP1 no CPT: -9%; DT40 TDP1 CPT: -12%

Results for Cc1cccc(N2CCN(C(=O)C3CCN(c4ncnc5c4nc4n5CCCCC4)CC3)CC2)c1C ?
TGFb inhibitor: inconclusive; HepG2 viability: -11%; S2 tox: inconclusive; DT40 TDP1 no CPT: 18µM*; DT40 TDP1 CPT: 18µM*

How did CCN(CC)CCC(c1cc(OC)c(OC)c(OC)c1)c1c(OC)cc(OC)c2ccc(=O)oc12 (stereo unspecified) do in these assays?
TGFb inhibitor: -4%; ATXN2 expr inh: -7%; HepG2 viability: -25%; S2 tox: inconclusive; DT40 TDP1 no CPT: inconclusive; DT40 TDP1 CPT: inconclusive

How did CCOC(=O)C1=NNC(C(=O)c2ccc(Cl)cc2)C1c1ccc(OC)cc1 (stereo unspecified) do in these assays?
TGFb inhibitor: -10%; HepG2 viability: -1%; S2 tox: inactive; DT40 TDP1 no CPT: 18µM*; DT40 TDP1 CPT: inconclusive

Results for CCOC(=O)CC(=O)CSc1nc2c(cc1C#N)CCC2 ?
TGFb inhibitor: inconclusive; ATXN2 expr inh: 2%; HepG2 viability: 5%; S2 tox: inactive; DT40 TDP1 no CPT: 21µM*; DT40 TDP1 CPT: 8.2µM*

Results for COC(=O)c1ccc2nc(-c3cccc(Cl)c3)c(Cc3cccc(F)c3)n2c1 ?
ATXN2 expr inh: 16%; S2 tox: inactive; DT40 TDP1 no CPT: 9.2µM*; DT40 TDP1 CPT: 16µM*

How did O=c1[nH]c(-c2ccccc2)nc2sc(-c3ccccc3)cc12 do in these assays?
TGFb inhibitor: 5%; ATXN2 expr inh: 69%; HepG2 viability: 6%; DT40 TDP1 no CPT: 6.5µM*; DT40 TDP1 CPT: 10µM*

How did COc1ccc(C2Nc3ccccc3C(=O)N2Cc2ccccc2)cc1OC (stereo unspecified) do in these assays?
TGFb inhibitor: -7%; ATXN2 expr inh: -26%; HepG2 viability: -17%; S2 tox: inactive; DT40 TDP1 no CPT: inconclusive; DT40 TDP1 CPT: -24%

How did CCCCNC(=O)C1(C)CCN1C(=O)c1csnn1 (stereo unspecified) do in these assays?
TGFb inhibitor: 3%; ATXN2 expr inh: 2%; HepG2 viability: 2%; S2 tox: inactive; DT40 TDP1 no CPT: -11%; DT40 TDP1 CPT: -11%

How did Cc1c(C(=O)N2CCN(c3cccc(Cl)c3)CC2)cccc1[N+](=O)[O-] do in these assays?
TGFb inhibitor: -16%; ATXN2 expr inh: -22%; HepG2 viability: -16%; S2 tox: inactive; DT40 TDP1 no CPT: 16µM*; DT40 TDP1 CPT: 16µM*

What do the screens show for `CCCC(=O)Nc1ccc2nc(C)n(Cc3ccccc3Cl)c(=O)c2c1`?
TGFb inhibitor: -17%; ATXN2 expr inh: -5%; HepG2 viability: -24%; S2 tox: inactive; DT40 TDP1 no CPT: -14%; DT40 TDP1 CPT: -14%

Results for Cc1cc(N=Nc2ccc(C)c(N=Nc3cc(C)c(N)cc3N)c2)c(N)cc1N ?
TGFb inhibitor: -1%; HepG2 viability: -2%; DT40 TDP1 no CPT: 12µM*; DT40 TDP1 CPT: inconclusive

How did CCC1C(c2ccccc2)N(C)C(c2ccccc2)CC1(O)c1ccccc1 (stereo unspecified) do in these assays?
TGFb inhibitor: inconclusive; ATXN2 expr inh: -6%; HepG2 viability: 13µM*; S2 tox: inconclusive; DT40 TDP1 no CPT: 23µM*; DT40 TDP1 CPT: inconclusive

What do the screens show for `NS(=O)(=O)c1ccc(CCNC(=O)c2cnccn2)cc1`?
TGFb inhibitor: 2%; ATXN2 expr inh: 0%; HepG2 viability: 7%; S2 tox: inactive; DT40 TDP1 no CPT: -7%; DT40 TDP1 CPT: 1%
